# Measured values taken from the supplement of paper PMC6555819.
# Experiments:
# Assay in all cases: PBM binding z-score (relative to random genomic background probes); higher = stronger binding; sequences stand for … in GC…GCGATTGACAGCGTAGAATGAAGG
# [1] = system: FXR:RXRa (NR concentration 270 nM, RXRa partner concentration 90 nM)
# Outline: (§1)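 On custom Agilent 4×180K arrays, double-stranded probes with 34-nt variable regions carried direct-repeat seeds, single-nucleotide variants, half-site ablations or random human genomic background. Ligand-free nuclear receptor dimers were applied for 1 h, and binding was read with antibodies against each partner (one per run). Binding z-scores come from regression-normalized fluorescence, with the random background probes as reference.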
# [2] = system: LXRa:RXRa (NR concentration 270 nM, RXRa partner concentration 90 nM)
# Outline: as §1
# [3] = system: LXRa homodimer (NR concentration 270 nM)
# Outline: as §1
# [4] = system: LXRb:RXRa (NR concentration 270 nM, RXRa partner concentration 90 nM)
# Outline: as §1
# [5] = system: LXRb homodimer (NR concentration 270 nM)
# Outline: as §1
# [6] = system: PPARa:RXRa (NR concentration 270 nM, RXRa partner concentration 90 nM)
# Outline: as §1
# [7] = system: PPARg:RXRa (NR concentration 180 nM, RXRa partner concentration 90 nM)
# Outline: as §1
# [8] = system: PPARg:RXRa 270nM:90nM, anti-RXR (NR concentration 270 nM, RXRa partner concentration 90 nM)
# Outline: as §1
# [9] = system: PPARg:RXRa 30nM:10nM, anti-RXR (NR concentration 30 nM, RXRa partner concentration 10 nM)
# Outline: as §1
# [10] = system: PPARg:RXRa 90nM:30nM, anti-RXR (NR concentration 90 nM, RXRa partner concentration 30 nM)
# Outline: as §1
# [11] = system: PPARg:RXRa DBDmut IVT, anti-RXR (DBD mutation: RXRa K156A/R161A, NR concentration 270 nM, RXRa partner concentration 90 nM)
# Outline: as §1
# [12] = system: PPARg:RXRa IVT, anti-PPARg (NR concentration 270 nM, RXRa partner concentration 90 nM)
# Outline: as §1
# [13] = system: PPARg DBDmut:RXRa IVT, anti-PPARg (DBD mutation: PPARg1 K132A/R137A, NR concentration 270 nM, RXRa partner concentration 90 nM)
# Outline: as §1
# [14] = system: PPARg DBDmut IVT, anti-PPARg (DBD mutation: PPARg1 K132A/R137A, NR concentration 270 nM)
# Outline: as §1
# [15] = system: PPARg homodimer (NR concentration 180 nM)
# Outline: as §1
# [16] = system: PXR:RXRa (NR concentration 270 nM, RXRa partner concentration 90 nM)
# Outline: as §1
# [17] = system: PXR homodimer (NR concentration 270 nM)
# Outline: as §1
# [18] = system: RARa:RXR (NR concentration 270 nM, RXRa partner concentration 90 nM)
# Outline: as §1
# [19] = system: RARa homodimer (NR concentration 270 nM)
# Outline: as §1
# [20] = system: RARb:RXRa (NR concentration 270 nM, RXRa partner concentration 90 nM)
# Outline: as §1
Sequence,PBM binding z-score [1],PBM binding z-score [2],PBM binding z-score [3],PBM binding z-score [4],PBM binding z-score [5],PBM binding z-score [6],PBM binding z-score [7],PBM binding z-score [8],PBM binding z-score [9],PBM binding z-score [10],PBM binding z-score [11],PBM binding z-score [12],PBM binding z-score [13],PBM binding z-score [14],PBM binding z-score [15],PBM binding z-score [16],PBM binding z-score [17],PBM binding z-score [18],PBM binding z-score [19],PBM binding z-score [20]
CCTGCCAGGTCAATGGTCAGCTAAAGCAGCTCGC,3.36,2.51,-0.047,1.96,-0.196,3.48,2.59,3.44,0.524,2.57,1.49,2.41,-0.936,-1.59,0.763,1.6,-0.223,1.96,-0.54,3.66
ACGAGTTGGTCAGCTGAGGTCACACACAATTCGG,3.59,3.08,1.81,3.17,-0.229,3.6,1.64,2.17,0.283,1.3,0.74,1.98,-0.0405,0.48,2.66,5.43,2.1,4.82,0.588,3.59
CCTCGGATGACAGAAGGTCAGAGCTGTCCGCTTT,1.3,1.79,0.493,1.37,0.0484,2.01,0.0217,0.56,-0.64,0.0995,0.0182,-0.0257,-1.19,-1.32,1.51,1.5,0.235,1.85,0.773,2.59
GCTATTAGTTGAAAGGGCAACCGAATGATTCTCG,0.555,0.733,0.435,0.971,0.134,2.33,2.9,4.29,2.39,4.05,0.456,1.11,0.0571,0.432,1.15,0.708,0.108,1.38,0.652,2
ACTCTTAGTTGAGACGAGGGCAACCGATAGGTTG,0.56,-0.132,-0.317,0.037,-0.519,0.348,0.499,-0.0707,-0.348,-0.0252,-0.123,0.386,-0.0171,0.118,-0.417,1.34,-0.122,0.668,-0.22,0.939
CCTGCTAGGGCATGGTCAGCTAATCTACAGTATG,-0.287,-0.381,-0.466,-0.695,-1.06,-0.338,0.0735,-0.381,-0.463,-0.375,1.27,0.942,-0.789,-1.21,-0.604,-0.584,-0.686,-0.414,-0.802,1.43
TCTTATAGGTAAAGGTGAAAGTCGAACGATATGA,1.15,1.59,0.00548,1.58,0.488,3.27,3.38,4.4,4.42,4.81,3.92,3.7,2,1.77,1.61,1.11,0.648,1.96,1.18,2.21
CGTCCAAGGTCAGAAAGGTCAGTGAATGCCGAGT,5.85,5,3.05,4.56,0.524,4.94,3.36,4.31,0.967,2.8,1.91,3.14,-0.203,-0.0818,3.94,6.06,10.7,5.92,3.03,5.34
CCGACTGGGGCATAAGGTTTCCATAAGCCAGCCC,0.03,-0.0633,-0.565,-0.536,-1.41,0.26,1.11,1.75,-0.0792,1.44,3.04,2.38,-1.41,-1.66,-0.419,-0.536,-0.762,-0.479,0.00521,0.514
GCTAGCAGTCCATTTGGGTCACTCAATGACGGGC,0.123,-0.125,-0.706,-0.0386,-0.905,0.937,0.41,0.105,-0.37,-0.0818,0.379,1.16,-1.16,-1.53,0.032,0.67,0.689,0.82,-0.831,0.88
CCTACTGGGCCATCAGCTCATTGATATCAACGTT,-0.649,-0.431,-0.409,-0.655,-0.446,-0.141,0.457,0.344,-0.273,0.098,3.97,3.36,-0.394,-0.205,-0.413,-0.673,-0.788,-0.689,-0.576,-0.0601
CTTCCAAGGTCAGAGAGGTCAGTGAATGCCGAGT,5.96,5.16,3.44,4.49,0.991,4.78,3.44,4.24,1.24,2.89,2.81,3.44,-0.247,0.0425,3.75,5.75,11.5,4.71,1.5,5.27
CTACCAAGGTGAACAAGGTCGTTTATTACTATTC,1.5,1.78,0.765,2.61,-0.00441,2.46,1.06,1.2,0.0871,0.818,2.67,2.5,0.494,0.322,1.29,3.07,2.38,2.12,0.698,2.26
